Results from the supplement of paper PMC10849652.
Targets with a hit are over-represented here; the source holds about 8,800 in all. About 0.5% of all pairs of compound and target were hits.

Tests used:
Test in all cases: log2 fold change, soluble protein after heating vs DMSO (PISA); higher = thermal stabilisation; K562 lysate, 10 uM; active = over 0.2 and 3.5 SD of the protein, either way, in both replicates (recomputed)
nilotinib = compound: Cc1cn(-c2cc(NC(=O)c3ccc(C)c(Nc4nccc(-c5cccnc5)n4)c3)cc(C(F)(F)F)c2)cn1 [nilotinib]
Outline: (§1)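 Dounce homogenisation of K562 pellets in PBS pH 7.4 with 1 mM MgCl2 produced a crude extract, used at 1 mg/mL protein. Exposure to 10 μM compound lasted 30 min, and aliquots were then heated for 3 min across 48°C-58°C, pooled and brought to 0.5% NP-40 at 4°C. The supernatant after 21,000xg for 90 min was quantified by TMTpro 16plex LC-MS/MS with channel sums equalised. Duplicate values are given as log-two fold change in thermal stability relative to solvent controls.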

[1] = compound: Cc1nc(Nc2n[nH]c3c2CN(C(=O)N[C@H](CN(C)C)c2ccccc2)C3(C)C)c2sccc2n1
Outline: as §1

dasatinib = compound: Cc1nc(Nc2ncc(C(=O)Nc3c(C)cccc3Cl)s2)cc(N2CCN(CCO)CC2)n1 [dasatinib]
Outline: as §1

[2] = compound: Cc1ncc(-c2ccnc(Nc3ccc(S(C)(=O)=O)cc3)n2)n1C(C)C
Outline: as §1

[3] = compound: Cn1cc(-c2ccc3c(c2)CCN3C(=O)Cc2cccc(C(F)(F)F)c2)c2c(N)ncnc21
Outline: as §1

quisinostat = compound: Cn1cc(CNCC2CCN(c3ncc(C(=O)NO)cn3)CC2)c2ccccc21 [quisinostat]
Outline: as §1

tipifarnib = compound: Cn1cncc1[C@@](N)(c1ccc(Cl)cc1)c1ccc2c(c1)c(-c1cccc(Cl)c1)cc(=O)n2C [tipifarnib]
Outline: as §1

[4] = compound: NC(=O)Nc1cc(-c2cccc(F)c2)sc1C(=O)N[C@H]1CCCNC1
Outline: as §1

[5] = compound: NC(=O)c1cnc(N[C@@H]2CCCC[C@@H]2N)nc1Nc1cccc(-n2nccn2)c1
Outline: as §1

[6] = compound: NC1(c2ccc(-c3nc4ccn5c(=O)[nH]nc5c4cc3-c3ccccc3)cc2)CCC1
Outline: as §1

Measured: log2 fold change

HDAC2 (UniProt Q92769)
inactive: nilotinib -0.022 | [1] 0.014 | dasatinib -0.024 | [2] -0.013 | [3] 0.044 | tipifarnib -0.011 | [4] 0.018 | [5] 0.001 | [6] -0.031
active: quisinostat 0.635

INTS14 (UniProt Q96SY0)
inactive: nilotinib 0.024 | [1] 0.023 | dasatinib -0.038 | [2] -0.023 | [3] -0.004 | quisinostat -0.018 | tipifarnib -0.004 | [4] -0.01 | [5] -0.026 | [6] -0.011

GMIP (UniProt Q9P107)
Sequence of UniProt Q9P107 (Q9P107 whole entry, looked up): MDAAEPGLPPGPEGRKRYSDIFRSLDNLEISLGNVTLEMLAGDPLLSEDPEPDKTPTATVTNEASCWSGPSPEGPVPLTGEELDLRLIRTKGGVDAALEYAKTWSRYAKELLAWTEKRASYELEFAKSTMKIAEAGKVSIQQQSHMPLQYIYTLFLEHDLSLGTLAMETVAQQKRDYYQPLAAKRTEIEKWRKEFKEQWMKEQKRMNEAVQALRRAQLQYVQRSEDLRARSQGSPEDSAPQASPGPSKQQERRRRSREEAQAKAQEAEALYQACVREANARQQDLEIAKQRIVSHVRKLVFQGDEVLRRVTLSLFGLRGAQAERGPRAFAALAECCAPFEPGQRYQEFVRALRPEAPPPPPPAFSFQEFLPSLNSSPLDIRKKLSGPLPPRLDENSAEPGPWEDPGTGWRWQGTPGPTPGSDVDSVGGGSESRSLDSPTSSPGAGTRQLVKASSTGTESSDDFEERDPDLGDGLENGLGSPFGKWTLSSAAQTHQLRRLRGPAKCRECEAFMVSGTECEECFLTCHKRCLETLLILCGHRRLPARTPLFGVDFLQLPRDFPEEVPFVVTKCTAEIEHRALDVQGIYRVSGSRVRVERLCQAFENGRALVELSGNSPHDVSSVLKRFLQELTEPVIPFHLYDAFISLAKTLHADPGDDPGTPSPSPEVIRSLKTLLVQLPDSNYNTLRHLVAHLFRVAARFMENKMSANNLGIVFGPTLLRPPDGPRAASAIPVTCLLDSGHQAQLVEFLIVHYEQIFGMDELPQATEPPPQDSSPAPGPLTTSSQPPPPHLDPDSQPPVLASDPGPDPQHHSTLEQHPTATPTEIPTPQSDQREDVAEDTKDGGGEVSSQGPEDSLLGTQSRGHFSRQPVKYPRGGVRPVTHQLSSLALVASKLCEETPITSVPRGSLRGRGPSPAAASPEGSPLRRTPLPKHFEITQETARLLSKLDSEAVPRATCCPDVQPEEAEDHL
inactive: nilotinib -0.094 | [1] -0.041 | dasatinib -0.097 | [2] -0.058 | [3] 0.023 | quisinostat -0.012 | tipifarnib -0.017 | [4] 0.034 | [5] -0.025 | [6] -0.022

KDM1A (UniProt O60341)
inactive: nilotinib -0.009 | [1] 0.007 | dasatinib -0.023 | [2] 0.005 | [3] 0.012 | quisinostat -0.045 | tipifarnib -0.052 | [4] 0.029 | [5] 0.007 | [6] -0.026

HSD17B10 (UniProt Q99714)
Sequence of UniProt Q99714 (Q99714 whole entry, looked up): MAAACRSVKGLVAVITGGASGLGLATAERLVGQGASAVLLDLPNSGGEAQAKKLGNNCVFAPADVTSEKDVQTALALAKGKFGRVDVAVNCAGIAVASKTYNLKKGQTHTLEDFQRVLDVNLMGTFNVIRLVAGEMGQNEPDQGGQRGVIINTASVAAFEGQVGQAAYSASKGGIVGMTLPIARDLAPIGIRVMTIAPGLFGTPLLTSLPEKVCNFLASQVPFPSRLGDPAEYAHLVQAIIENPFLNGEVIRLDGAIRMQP
inactive: nilotinib 0 | [1] -0.044 | dasatinib -0.034 | [2] -0.001 | [3] -0.017 | quisinostat -0.01 | tipifarnib 0.008 | [4] 0.013 | [5] -0.002 | [6] 0.005

IGFBP4 (UniProt P22692)
Sequence of UniProt P22692 (P22692 whole entry, looked up): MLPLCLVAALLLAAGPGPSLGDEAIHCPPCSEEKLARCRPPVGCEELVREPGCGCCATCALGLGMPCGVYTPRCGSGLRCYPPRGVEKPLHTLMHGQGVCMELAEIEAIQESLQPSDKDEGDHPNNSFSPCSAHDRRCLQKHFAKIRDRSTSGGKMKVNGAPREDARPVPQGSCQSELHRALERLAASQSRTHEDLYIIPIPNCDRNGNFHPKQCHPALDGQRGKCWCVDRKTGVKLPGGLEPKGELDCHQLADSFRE
inactive: nilotinib 0.005 | [1] -0.01 | dasatinib 0.085 | [2] -0.053 | [3] -0.022 | quisinostat -0.049 | tipifarnib 0.119 | [4] -0.021 | [5] 0.293 | [6] -0.026

KIAA0930 isoform 2 (UniProt Q6ICG6)
inactive: nilotinib -0.041 | [1] 0.05 | dasatinib 0.202 | [2] -0.109 | [3] -0.021 | quisinostat 0.03 | tipifarnib -0.037 | [4] -0.026 | [5] -0.047

HAUS8 (UniProt Q9BT25)
inactive: nilotinib 0.025 | [1] 0.026 | dasatinib -0.073 | [2] 0.005 | [3] 0.015 | quisinostat -0.085 | tipifarnib 0.004 | [4] 0.042 | [5] 0.02 | [6] 0.006

HAUS6 (UniProt Q7Z4H7)
Sequence of UniProt Q7Z4H7 (Q7Z4H7 whole entry, looked up): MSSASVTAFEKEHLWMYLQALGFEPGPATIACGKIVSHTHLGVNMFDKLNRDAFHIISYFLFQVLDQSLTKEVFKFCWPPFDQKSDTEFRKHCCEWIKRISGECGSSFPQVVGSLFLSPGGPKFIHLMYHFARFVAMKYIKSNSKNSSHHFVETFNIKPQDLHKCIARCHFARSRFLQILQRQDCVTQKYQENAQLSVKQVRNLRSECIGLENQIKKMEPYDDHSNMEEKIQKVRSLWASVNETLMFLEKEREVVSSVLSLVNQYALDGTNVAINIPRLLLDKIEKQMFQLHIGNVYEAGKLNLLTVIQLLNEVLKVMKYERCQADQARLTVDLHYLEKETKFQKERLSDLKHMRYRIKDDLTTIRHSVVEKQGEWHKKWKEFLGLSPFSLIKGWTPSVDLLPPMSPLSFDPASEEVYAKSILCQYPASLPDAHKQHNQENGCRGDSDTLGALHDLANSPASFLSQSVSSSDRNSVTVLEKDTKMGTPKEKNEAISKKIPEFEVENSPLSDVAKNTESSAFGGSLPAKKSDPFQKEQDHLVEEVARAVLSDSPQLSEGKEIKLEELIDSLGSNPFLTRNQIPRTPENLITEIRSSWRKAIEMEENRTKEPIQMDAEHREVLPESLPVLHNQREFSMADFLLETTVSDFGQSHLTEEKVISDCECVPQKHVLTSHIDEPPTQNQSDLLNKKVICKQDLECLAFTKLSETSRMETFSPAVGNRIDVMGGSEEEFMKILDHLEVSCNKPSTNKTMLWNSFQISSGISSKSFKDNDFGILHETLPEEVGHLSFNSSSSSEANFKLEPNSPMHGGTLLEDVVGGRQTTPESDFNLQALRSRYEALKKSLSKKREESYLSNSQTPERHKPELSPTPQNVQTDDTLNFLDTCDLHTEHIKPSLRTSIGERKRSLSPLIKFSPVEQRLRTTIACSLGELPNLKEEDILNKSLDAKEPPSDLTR
inactive: nilotinib -0.022 | [1] -0.008 | dasatinib -0.057 | [2] 0.022 | [3] 0.038 | quisinostat -0.066 | tipifarnib 0.053 | [4] 0.035 | [5] -0.055 | [6] -0.004

HMBOX1 isoform 5 (UniProt Q6NT76)
inactive: nilotinib 0.186 | [1] -0.038 | dasatinib -0.034 | [2] 0.078 | [3] 0.024 | quisinostat -0.008 | tipifarnib 0.077 | [4] 0.001 | [5] 0.041 | [6] -0.055

HS1BP3 (UniProt Q53T59)
inactive: nilotinib 0.021 | [1] -0.016 | dasatinib 0.023 | [2] -0.007 | [3] 0 | quisinostat -0.006 | tipifarnib 0.042 | [4] -0.019 | [5] 0.024 | [6] -0.014

ISCA1 isoform 2 (UniProt Q9BUE6)
Sequence of UniProt Q9BUE6 (Q9BUE6 whole entry, looked up): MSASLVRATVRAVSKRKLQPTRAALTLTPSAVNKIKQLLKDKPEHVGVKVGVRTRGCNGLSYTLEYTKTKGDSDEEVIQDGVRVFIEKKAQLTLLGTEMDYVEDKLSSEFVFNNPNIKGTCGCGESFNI
inactive: nilotinib 0.043 | [1] 0.251 | dasatinib 0 | [2] 0.111 | [3] -0.002 | quisinostat 0.025 | tipifarnib 0.026 | [4] -0.05 | [5] -0.007 | [6] 0.013

IRS2 (UniProt Q9Y4H2)
Sequence of UniProt Q9Y4H2 (Q9Y4H2 whole entry, looked up): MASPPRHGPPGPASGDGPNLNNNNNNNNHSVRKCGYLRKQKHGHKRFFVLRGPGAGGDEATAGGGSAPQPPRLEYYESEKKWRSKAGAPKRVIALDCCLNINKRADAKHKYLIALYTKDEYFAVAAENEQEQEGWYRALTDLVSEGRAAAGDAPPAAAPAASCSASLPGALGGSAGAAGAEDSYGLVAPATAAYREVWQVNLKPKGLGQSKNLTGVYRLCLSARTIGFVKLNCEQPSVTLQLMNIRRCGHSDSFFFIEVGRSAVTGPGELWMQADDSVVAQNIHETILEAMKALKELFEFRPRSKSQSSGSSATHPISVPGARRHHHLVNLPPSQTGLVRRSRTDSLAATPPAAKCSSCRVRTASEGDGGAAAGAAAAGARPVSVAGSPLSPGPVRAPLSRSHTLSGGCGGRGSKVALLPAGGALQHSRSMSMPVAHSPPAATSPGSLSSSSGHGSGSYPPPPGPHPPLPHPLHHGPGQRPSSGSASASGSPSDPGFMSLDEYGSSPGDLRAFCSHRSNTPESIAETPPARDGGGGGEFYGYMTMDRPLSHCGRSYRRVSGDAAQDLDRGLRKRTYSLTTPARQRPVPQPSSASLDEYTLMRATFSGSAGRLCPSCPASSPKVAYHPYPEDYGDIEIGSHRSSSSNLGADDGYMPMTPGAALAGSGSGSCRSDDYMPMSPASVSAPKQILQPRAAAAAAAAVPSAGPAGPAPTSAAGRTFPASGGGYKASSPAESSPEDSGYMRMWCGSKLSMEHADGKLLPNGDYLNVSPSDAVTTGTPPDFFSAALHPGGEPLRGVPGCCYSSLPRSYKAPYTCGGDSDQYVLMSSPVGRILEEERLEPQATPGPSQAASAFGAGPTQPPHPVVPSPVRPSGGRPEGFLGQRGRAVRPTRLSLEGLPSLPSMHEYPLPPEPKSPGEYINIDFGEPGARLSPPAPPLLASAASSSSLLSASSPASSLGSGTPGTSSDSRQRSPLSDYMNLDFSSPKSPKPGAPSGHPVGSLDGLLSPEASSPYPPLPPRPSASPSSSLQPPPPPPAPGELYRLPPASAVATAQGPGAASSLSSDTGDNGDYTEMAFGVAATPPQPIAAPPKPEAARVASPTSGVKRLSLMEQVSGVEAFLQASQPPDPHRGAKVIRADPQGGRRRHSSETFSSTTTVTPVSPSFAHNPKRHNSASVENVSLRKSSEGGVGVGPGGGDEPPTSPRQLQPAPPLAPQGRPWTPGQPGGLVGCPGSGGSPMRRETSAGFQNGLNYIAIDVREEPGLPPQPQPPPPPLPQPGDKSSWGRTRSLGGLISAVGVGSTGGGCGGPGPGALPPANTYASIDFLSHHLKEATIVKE
inactive: nilotinib -0.05 | [1] -0.044 | dasatinib -0.018 | [2] -0.071 | [3] -0.074 | quisinostat -0.15 | tipifarnib -0.071 | [4] 0.142 | [5] 0.062 | [6] 0.112

HNRNPAB isoform 3 (UniProt Q99729)
inactive: nilotinib -0.012 | [1] 0.026 | dasatinib 0.022 | [2] 0.024 | [3] -0.028 | quisinostat 0.026 | tipifarnib 0.006 | [4] 0 | [5] -0.005 | [6] 0.012

HEATR3 (UniProt Q7Z4Q2)
inactive: nilotinib 0.023 | [1] -0.021 | dasatinib -0.042 | [2] -0.031 | [3] 0.062 | quisinostat -0.078 | tipifarnib 0.019 | [4] 0.033 | [5] -0.015 | [6] 0.001

GNB1 (UniProt P62873)
inactive: nilotinib 0.075 | [1] 0.057 | dasatinib -0.078 | [2] 0.098 | [3] -0.029 | quisinostat 0.107 | tipifarnib 0.019 | [4] -0.137 | [5] -0.027 | [6] -0.018

IMMT (UniProt Q16891)
inactive: nilotinib -0.009 | [1] 0.016 | dasatinib -0.075 | [2] 0.037 | [3] 0.01 | quisinostat 0.041 | tipifarnib -0.005 | [4] -0.007 | [5] -0.017 | [6] -0.035

KCT2 (UniProt Q8NC54)
Sequence of UniProt Q8NC54 (Q8NC54 whole entry, looked up): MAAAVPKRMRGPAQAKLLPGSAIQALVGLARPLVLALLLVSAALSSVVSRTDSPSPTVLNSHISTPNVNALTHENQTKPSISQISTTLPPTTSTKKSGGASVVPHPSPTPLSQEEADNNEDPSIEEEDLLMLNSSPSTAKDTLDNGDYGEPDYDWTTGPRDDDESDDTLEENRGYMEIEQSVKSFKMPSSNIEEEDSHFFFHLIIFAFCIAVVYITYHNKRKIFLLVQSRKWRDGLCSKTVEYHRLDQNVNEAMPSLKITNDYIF
inactive: nilotinib -0.034 | [1] 0.008 | dasatinib 0.025 | [2] -0.025 | [3] 0.043 | quisinostat 0.031 | tipifarnib 0.001 | [4] 0.024 | [5] 0.051 | [6] 0.005

HMGN4 (UniProt O00479)
inactive: nilotinib 0.049 | [1] -0.072 | dasatinib 0.192 | [2] 0.009 | [3] 0.003 | quisinostat 0.171 | tipifarnib 0.001 | [4] -0.019 | [5] 0.012 | [6] -0.028

HSP90AA4P (UniProt Q58FG1)
inactive: nilotinib -0.157 | [1] 0.052 | dasatinib 0.029 | [2] -0.062 | [3] 0.038 | quisinostat -0.145 | tipifarnib 0.01 | [4] -0.065 | [5] -0.047 | [6] -0.024

IGF2BP2 (UniProt Q9Y6M1)
inactive: nilotinib -0.051 | [1] 0.008 | dasatinib -0.055 | [2] -0.008 | [3] 0.031 | quisinostat 0.012 | tipifarnib 0.028 | [4] 0.06 | [5] 0.016 | [6] 0.019

HDAC1 (UniProt Q13547)
Sequence of UniProt Q13547 (Q13547 whole entry, looked up): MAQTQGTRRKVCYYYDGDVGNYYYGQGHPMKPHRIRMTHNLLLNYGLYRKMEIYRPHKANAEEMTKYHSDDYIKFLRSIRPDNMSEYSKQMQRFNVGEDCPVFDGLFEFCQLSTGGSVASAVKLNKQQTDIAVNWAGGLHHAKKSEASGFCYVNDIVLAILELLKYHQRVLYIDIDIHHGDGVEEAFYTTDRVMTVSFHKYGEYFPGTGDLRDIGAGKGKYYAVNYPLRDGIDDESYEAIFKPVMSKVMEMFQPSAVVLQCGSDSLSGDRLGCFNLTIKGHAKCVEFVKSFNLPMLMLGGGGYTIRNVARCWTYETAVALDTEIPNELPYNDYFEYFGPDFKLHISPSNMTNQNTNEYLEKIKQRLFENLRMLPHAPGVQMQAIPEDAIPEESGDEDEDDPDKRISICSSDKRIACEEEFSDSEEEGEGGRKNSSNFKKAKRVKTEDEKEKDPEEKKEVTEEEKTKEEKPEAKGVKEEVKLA
active: quisinostat 0.857
inactive: nilotinib 0.01 | [1] -0.024 | dasatinib -0.021 | [2] -0.019 | [3] 0.028 | tipifarnib -0.041 | [4] -0.033 | [5] 0.03 | [6] 0.009

IRF2BPL (UniProt Q9H1B7)
inactive: nilotinib 0.001 | [1] 0.005 | dasatinib -0.043 | [2] 0.054 | [3] -0.059 | quisinostat 0.032 | tipifarnib -0.069 | [4] -0.01 | [5] 0 | [6] 0

IMMT (UniProt C9J406)
inactive: nilotinib -0.044 | [1] 0.09 | dasatinib 0.045 | [2] 0.012 | [3] 0.051 | quisinostat 0.022 | tipifarnib -0.03 | [4] 0 | [5] 0.023 | [6] -0.038

HIST2H2AA3 (UniProt Q6FI13)
inactive: nilotinib 0.135 | [1] -0.098 | dasatinib 0.081 | [2] 0.035 | [3] -0.041 | quisinostat 0.064 | tipifarnib 0.058 | [4] 0.076 | [5] 0.01 | [6] 0.048

HMGN5 (UniProt P82970)
Sequence of UniProt P82970 (P82970 whole entry, looked up): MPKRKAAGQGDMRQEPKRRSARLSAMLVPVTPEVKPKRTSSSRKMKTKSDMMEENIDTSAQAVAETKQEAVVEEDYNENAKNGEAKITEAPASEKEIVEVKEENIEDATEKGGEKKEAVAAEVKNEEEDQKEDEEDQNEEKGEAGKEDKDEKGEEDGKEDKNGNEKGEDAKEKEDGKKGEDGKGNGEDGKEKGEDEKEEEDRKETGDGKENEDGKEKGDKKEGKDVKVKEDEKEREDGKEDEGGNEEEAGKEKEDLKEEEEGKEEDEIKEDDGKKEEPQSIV
inactive: nilotinib 0.029 | [1] 0.001 | dasatinib 0.03 | [2] 0.019 | [3] -0.003 | quisinostat 0.074 | tipifarnib 0.04 | [4] -0.042 | [5] -0.027 | [6] -0.003

HSPA8 (UniProt E9PK54)
inactive: nilotinib 0.023 | [1] -0.053 | dasatinib -0.024 | [2] -0.021 | [3] -0.032 | quisinostat -0.093 | tipifarnib -0.01 | [4] 0.113 | [5] -0.033 | [6] 0.004
